Values joined by “and” are separate entries in the source; they are usually repeats but may differ in a detail not shown here. Identical values can stand only once. This is part of a sample that, as a whole, favours compounds with a hit. Of some 83,000 tested, about 20% had one in any assay.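 In brief: 96-well plates, 48 h treatment, single concentration, percent growth endpoint.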 Active and inactive are the calls of the source. How the source made its calls: active means growth percent below 10; inactive means the rest.
Legend:
Experiment in all cases: NCI-60 one-dose screen, 48 h (100 = growth as untreated, 0 = no growth, -100 = all killed)
Conditions in all cases: 10 µM unless noted
DU-145 prostate = test system: DU-145 prostate
K-562 leukemia = test system: K-562 leukemia
MALME-3M melanoma = test system: MALME-3M melanoma
MDA-MB-231 breast = test system: MDA-MB-231 breast
RXF 393 renal = test system: RXF 393 renal
SF-268 CNS = test system: SF-268 CNS
SF-295 CNS = test system: SF-295 CNS
SF-539 CNS = test system: SF-539 CNS
UACC-257 melanoma = test system: UACC-257 melanoma
M14 melanoma = test system: M14 melanoma

Measured: growth

COC1/C=C/OC2(C)Oc3c(C)c(O)c4c(O)c(c(C=NOC(c5ccccc5)c5ccccc5)c(O)c4c3C2=O)NC(=O)/C(C)=C/C=C/C(C)C(O)C(C)C(O)C(C)C(OC(C)=O)C1C (stereo not given)
active: MDA-MB-231 breast 8.78% | RXF 393 renal -3.93% | SF-295 CNS 1.59%
inactive: DU-145 prostate 37.9% | K-562 leukemia 17.1% | MALME-3M melanoma 23.5% | SF-268 CNS 44.2% | SF-539 CNS 31.3% | UACC-257 melanoma 12.2% | M14 melanoma 23.2%

O=C(/C=C/c1ccccc1)c1cccs1
inactive: DU-145 prostate 97.8% and 93.1% | K-562 leukemia 106% and 71.2% | MALME-3M melanoma 119% | MDA-MB-231 breast 111% and 109% | RXF 393 renal 106% and 102% | SF-268 CNS 98.4% and 98.3% | SF-295 CNS 97.7% and 95.1% | SF-539 CNS 105% and 111% | UACC-257 melanoma 96.3% and 106% | M14 melanoma 98.1% and 112%

CC1=CC(C)(C)NC(=S)N1c1ccc(Cl)cc1
inactive: DU-145 prostate 105% and 110% | K-562 leukemia 97.7% and 92.6% | MALME-3M melanoma 99.7% | MDA-MB-231 breast 101% and 99.3% | RXF 393 renal 104% and 121% | SF-268 CNS 101% and 100% | SF-295 CNS 101% and 111% | SF-539 CNS 98.7% and 106% | UACC-257 melanoma 98.6% and 105% | M14 melanoma 102% and 95%

C=C1C(=O)O[C@H]2[C@H]1CC/C(COC(=O)NCc1ccc(Cn3c(=O)sn(CCCI)c3=O)cc1)=C\CC[C@@]1(C)O[C@@H]21
active: K-562 leukemia 4.22% | MALME-3M melanoma -75.5% | RXF 393 renal -5.91% | M14 melanoma -42%
inactive: DU-145 prostate 13% | MDA-MB-231 breast 10.9% | SF-268 CNS 75% | SF-295 CNS 99.3% | SF-539 CNS 40% | UACC-257 melanoma 28.8%

CC/C=C\C/C=C\C[C@H](O)C/C=C1/C(=O)C=C[C@@H]1C/C=C\CCCC(=O)OC
active: DU-145 prostate 6.78% | K-562 leukemia 3.6% | MALME-3M melanoma -5.8% | MDA-MB-231 breast -5.48% | RXF 393 renal -58.2% | SF-268 CNS 8.53% | SF-295 CNS -8.95% | SF-539 CNS 1.23% | UACC-257 melanoma -13.9% | M14 melanoma -23%

O=[N+]([O-])c1ccc(S(=O)Cc2ccccc2)c([N+](=O)[O-])c1 (stereo not given)
active: MALME-3M melanoma -61.7% and -33.4% | RXF 393 renal -36.6% and -28.2%
inactive: DU-145 prostate 79.3% and 70.5% | K-562 leukemia 25.9% | MDA-MB-231 breast 74.6% and 82.1% | SF-268 CNS 86.6% and 88.5% | SF-295 CNS 95.9% | SF-539 CNS 90.7% and 46.3% | UACC-257 melanoma 37% and 69.3% | M14 melanoma 55.8% and 31.7%

O=[N+]([O-])c1ccc2[nH]c3nccc(NCc4cccc(Cl)c4)c3c2c1
inactive: DU-145 prostate 64.6% | K-562 leukemia 79.4% | MALME-3M melanoma 46.4% | MDA-MB-231 breast 80.2% | RXF 393 renal 66.4% | SF-268 CNS 46.1% | SF-295 CNS 67.3% | SF-539 CNS 71.1% | UACC-257 melanoma 85.5% | M14 melanoma 83.4%

CCN(CC)CCOc1ccccc1C
inactive: DU-145 prostate 113% | K-562 leukemia 97.5% | MALME-3M melanoma 105% | MDA-MB-231 breast 103% | RXF 393 renal 160% | SF-268 CNS 120% | SF-295 CNS 101% | SF-539 CNS 93.7% | UACC-257 melanoma 106% | M14 melanoma 98.8%

c1cc(NCCCCN2CCOCC2)c2ccc3c(ccc4c(NCCN5CCOCC5)ccnc43)c2n1
inactive: DU-145 prostate 80.8% | K-562 leukemia 66.5% | MALME-3M melanoma 99.9% | MDA-MB-231 breast 71% | RXF 393 renal 72.5% | SF-268 CNS 101% | SF-295 CNS 97.9% | SF-539 CNS 82.3% | UACC-257 melanoma 116% | M14 melanoma 92.7%

CC1(C)C(N)=Nc2cc(OCCCCN3Cc4ccccc4C3)c(OCC3CC3)cc21
inactive: DU-145 prostate 88.8% | K-562 leukemia 97.3% | MDA-MB-231 breast 59.2% | RXF 393 renal 65.8% | SF-268 CNS 74.7% | SF-295 CNS 84.8% | SF-539 CNS 80.8%
active: MALME-3M melanoma 2.01% | UACC-257 melanoma 1.07% | M14 melanoma -53.1%

Clc1ccc(CNc2ccc3nc(CCC4CCCCC4)[nH]c3c2)cc1
active: K-562 leukemia 6.84%
inactive: DU-145 prostate 83.5% | MALME-3M melanoma 31.4% | MDA-MB-231 breast 62.8% | RXF 393 renal 52% | SF-268 CNS 79% | SF-295 CNS 73.4% | SF-539 CNS 69.6% | UACC-257 melanoma 71.4% | M14 melanoma 45%

Source: PubChem BioAssay (NCI)
